Bioassay records (PubChem BioAssay)
A selection: hits, their analogues and other compounds. The true share with any hit is near 19%.
Pf growth 48h – inhibits P. falciparum growth in the first generation, 48 h. P. falciparum luciferase growth in erythrocytes, 48 h. Potency, µM (doses to about 28.7 µM), hits mostly inhibitors. 310,000 compounds, 5.9% hits
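Erythrocytes infected with P. falciparum carrying an integrated firefly luciferase reporter (2% hematocrit, 0.1% parasitemia final) were exposed to compounds in RPMI 1640 with 0.5% Albumax at 37 C, 5% CO2. Growth inhibition was scored as reduced luminescence.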
Shiga inhibitor – blocks Shiga toxin action in Vero cells; Vero cells, Shiga toxin protein synthesis inhibition reporter; inhibition, % at 38.7 µM; 290,000 compounds, 9.2% hits; AID 2315; in the data active = inhibition mostly above about 28%, no sharp cut-off; inactive = mostly below about 43%
CHX counter – affects cycloheximide protein synthesis inhibition readout, counter-screen. max response, %. 300,000 compounds, 12% hits. cell reporter, cycloheximide protein synthesis inhibition counterscreen. AID 2314; in the data active = max response mostly above about 13%, no sharp cut-off; inactive = mostly below about 14%; also: read at 38.3 µM for the half of the compounds with a filed dose
MARV entry inh – inhibitors of Marburg virus binding or cell entry. 300,000 compounds, 1.8% hits. Marburg virus pseudotyped entry inhibition, cell reporter. Potency, µM (doses to about 37.8 µM), hits mostly inhibitors; calls by dose curve; tested in HEK293 cells
Pf growth 96h – P. falciparum growth inhibition at 96 hour, primary screen for plastid delayed-death inhibitors. 320,000 compounds, 6.9% hits. Potency, µM (titrated, usually from 28.7 µM), actives largely listed as inhibitors. P. falciparum luciferase reporter growth, 96 h
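Infected RBCs, 2% Hct / 0.05% parasitemia final; luciferase-reporter P. falciparum; cpd 96 h, 37 C, 5% CO2; luciferase detection reagent; luminescence.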
LASV entry inh – inhibitors of Lassa virus binding or cell entry; Potency, µM (highest dose often 37.9 µM), hits mostly inhibitors; Lassa virus pseudotype entry inhibition, cell reporter; 300,000 compounds, 1.2% hits; calls by dose curve; tested in HEK293 cells; also: nearly all actives have a fitted effect of over 50% in size
Large screens that a line does not name were inactive; ! = a repeat was not active. Unless noted, calls follow the shape of the dose curve; as a rule, active = well fitted inhibition curve with a large enough effect; inconclusive = small, poorly fitted or top-dose-only effect, or another doubt; inactive = no such curve, though single readings can be large or run the other way.

Nc1c(C(=O)NCCN2CCOCC2)c2nc3ccccc3nc2n1-c1ccccc1	Pf growth 48h 9.3µM, LASV entry inh inconclusive (no result: Pf growth 96h)
Cc1ccc2nc(COc3ccc(Cl)cc3)cc(=O)n2c1	Shiga inhibitor 98, CHX counter 41 (no result: MARV entry inh, LASV entry inh)
O=C(O)CCC1(C(=O)O)CCC(=O)c2ccccc21 (stereo not given)	none (no result: Pf growth 48h, Shiga inhibitor, CHX counter, Pf growth 96h)
O=C(Nc1ccccc1N1CCN(c2ccccc2)CC1)C12CC3CC(CC(C3)C1)C2	LASV entry inh inconclusive
Cc1cc(/C=C2/C(=N)N3C(=NC2=O)SN=C3S(C)(=O)=O)c(C)n1-c1ccc(F)cc1	Pf growth 48h inconclusive (no result: MARV entry inh, LASV entry inh)
O=C(CCN1CCCC1=O)NC1CCCc2c1cnn2-c1ccc(F)cc1F (stereo not given)	CHX counter 15
CC(C)OCCCNc1ncc2c(n1)CC(c1ccc(N(C)C)cc1)CC2=O (stereo not given)	LASV entry inh inconclusive
O=C(COc1ccc(S(=O)(=O)N2CCCCC2)cc1)N1CCCCCC1	Pf growth 48h inconclusive, Pf growth 96h 13.1µM
COc1cccc(-c2c(C(=O)N/N=C/c3cccs3)nnn2-c2nonc2N)c1	Pf growth 48h inconclusive, Pf growth 96h inconclusive (no result: MARV entry inh, LASV entry inh)
O=C(NCCc1csc(-c2cccnc2)n1)c1ccc(Br)o1	Pf growth 48h inconclusive, Pf growth 96h 8.28µM (no result: MARV entry inh, LASV entry inh)
Nc1nnnn1/N=C/c1cc(Cl)cc(Cl)c1O	Pf growth 96h inconclusive (no result: Shiga inhibitor)
Oc1ccc(CNc2ccccc2F)c2cccnc12	Pf growth 48h 1.5µM, MARV entry inh inconclusive, Pf growth 96h 4.1µM!, LASV entry inh inconclusive
Cc1ccc(C(C2=C(O)CC(C)(C)CC2=O)C2C(=O)CC(C)(C)CC2=O)s1 (stereo not given)	LASV entry inh inconclusive
COc1ccc(CCNC(=O)c2cc3c(=O)n4ccccc4nc3n(CCN3CCOCC3)c2=N)cc1	Pf growth 48h inconclusive, MARV entry inh 2.8µM, Pf growth 96h inconclusive, LASV entry inh inconclusive
O=C1c2ccccc2C(=O)C12OC2c1ccc(Cl)cc1Cl (stereo not given)	Pf growth 48h inconclusive, MARV entry inh inconclusive, Pf growth 96h inconclusive
CC(Nc1ccc(Cl)cc1)c1cc(Cl)ccc1O (stereo not given)	Pf growth 48h 9.3µM
COc1ccc(CN2CC=C(c3ccc(F)cc3)CC2)cc1Br	MARV entry inh inconclusive
NC1=NC(c2ccccc2C(F)(F)F)N(c2ccc(F)c(Cl)c2)C(N)=N1 (stereo not given)	Pf growth 48h 1.85µM (no result: MARV entry inh, LASV entry inh)
O=C(Cc1csc(NC(=O)c2ccccc2)n1)NO	Pf growth 48h inconclusive, Pf growth 96h inconclusive (no result: MARV entry inh, LASV entry inh)
N/C(Cc1ccc([N+](=O)[O-])cc1)=N\OC(=O)c1ccccc1F	Shiga inhibitor 38, CHX counter 18 (no result: LASV entry inh)
CCOC(=O)c1c(CN2CCOCC2)n(-c2ccccc2)c2cc(Br)c(O)cc12	Pf growth 48h 1.7µM, Pf growth 96h 1.9µM
COc1ccc(C(=O)OCCCN(C)C)cc1OC	CHX counter 45
Cc1cc(C)cc(NC(=O)c2cccn2-c2ncc(C(F)(F)F)cc2Cl)c1	Pf growth 48h inconclusive, Pf growth 96h 13µM
COc1ccccc1NS(=O)(=O)c1cccc(NC(=O)c2sc3ccccc3c2Cl)c1	Pf growth 48h 12µM, MARV entry inh inconclusive, LASV entry inh inconclusive
O=C(CSc1ncc(-c2ccc(F)cc2)n1Cc1ccco1)Nc1nccs1	MARV entry inh inconclusive (no result: Pf growth 48h, Pf growth 96h)
O=C(Oc1cccc2cccnc12)c1ccccc1	Pf growth 48h inconclusive (no result: MARV entry inh, LASV entry inh)
CC/C(=C/c1sc2ccccc2[n+]1CC)SC	Pf growth 48h inconclusive, MARV entry inh inconclusive, Pf growth 96h 1.65µM
Cc1ccc(C(=O)OCc2nc3ccccc3s2)o1	MARV entry inh inconclusive, LASV entry inh inconclusive (no result: Shiga inhibitor, CHX counter)
CCOC(=O)CNC(=O)CSc1nnc(Cn2c(=O)sc3ccccc32)n1C	CHX counter 18 (no result: MARV entry inh, LASV entry inh)
O=C(O)c1ccccc1SCc1ccc2c(c1)OCO2	MARV entry inh inconclusive, Pf growth 96h inconclusive, LASV entry inh inconclusive
COCc1ccc([C@@H]2C[C@H]3CN(Cc4cccnc4)C(=O)[C@]34CCCN24)o1	Pf growth 96h inconclusive (no result: MARV entry inh, LASV entry inh)
CCOC(=O)c1c(CSC(=N)N)n(C)c2cc(Br)c(OC(C)=O)cc12	Pf growth 48h inconclusive, MARV entry inh inconclusive, LASV entry inh inconclusive
O=C(CNc1cccc([N+](=O)[O-])c1)N/N=C/c1ccc([N+](=O)[O-])o1	Pf growth 48h inconclusive, MARV entry inh inconclusive, LASV entry inh inconclusive
CCOC(=O)Oc1ccc(C(=O)OCCCN(C)C)cc1OC	none
CCCC(=O)N1CCN(c2ccc(NC(=O)c3ccc4c(c3)OCCO4)cc2)CC1	Pf growth 48h inconclusive, Pf growth 96h inconclusive
Cc1cc(CNC(=O)COc2ccccc2F)c2ccccc2n1	Shiga inhibitor 87, CHX counter 37, MARV entry inh inconclusive
COc1cc(C2NC(=O)CCC2[N+](=O)[O-])cc(Br)c1OC (stereo not given)	MARV entry inh inconclusive
COc1ccc(Cc2nnc(SCC(=O)NC3CCCC3)o2)cc1	none
COc1ccc(/C=C2\SC(=O)N(CCn3cnnn3)C2=O)cc1	Shiga inhibitor 82.9, CHX counter 37.3, LASV entry inh inconclusive
CCOC(=O)c1c(C)nc(-c2ccccc2)nc1N	Shiga inhibitor 123, CHX counter 33, MARV entry inh inconclusive, Pf growth 96h 10µM, LASV entry inh inconclusive
Cc1cccc(N(C(=O)Nc2ccccc2)C2=NCC(C)S2)c1 (stereo not given)	Shiga inhibitor 66, CHX counter 30, Pf growth 96h inconclusive (no result: Pf growth 48h, MARV entry inh, LASV entry inh)
COc1ccc(C(=O)NC2CCCCCC2)cc1S(=O)(=O)N1CCOCC1	none
CN(C)S(=O)(=O)c1cccc(NC(=O)c2ccccc2OCc2ccc(F)cc2)c1	Pf growth 48h 12µM, Pf growth 96h inconclusive, LASV entry inh inconclusive
Cc1cc(C)c(-n2c(SCc3nc4ccccc4s3)n[nH]c2=O)c(C)c1	Pf growth 48h inconclusive, MARV entry inh inconclusive, LASV entry inh inconclusive
CCOC(=O)[C@H]1[C@H]2COc3ccc(Br)cc3[C@@H]2N2C(=O)c3ccc(Cl)cc3NC(=O)[C@@]12C	Pf growth 48h 9.3µM, Pf growth 96h inconclusive (no result: Shiga inhibitor, CHX counter, MARV entry inh, LASV entry inh)
COc1ccc(/C=C2\SC(=S)N(CCCC(=O)Nc3ccc(C(=O)O)cc3)C2=O)cc1OC	Pf growth 48h 12µM, Pf growth 96h inconclusive
CN1CCN(C(=O)c2cc(COc3ccc(F)cc3Cl)on2)CC1c1ccccc1 (stereo not given)	Pf growth 48h inconclusive, MARV entry inh inconclusive, Pf growth 96h inconclusive, LASV entry inh inconclusive
O=C(CSc1ccc2ccccc2c1)Nc1ccc(S(=O)(=O)Nc2nccs2)cc1	none
COc1cc(/C=N/n2nnnc2N)ccc1O	Pf growth 96h 13µM (no result: Pf growth 48h)
